We go through 14 substances from the supplement of paper PMC8728848.

What all share (assay): glycan array binding signal (z-score within array); higher = stronger binding
Assay [1] relates to Gal(b1-4)GlcNAc(b1-6)GalNAc. To be noted: glycan notation: IUPAC condensed, linker removed. The method in brief:
(§1)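 The binding signal is a Z-score computed within each array. Data were drawn from 3228 arrays in the Consortium for Functional Glycomics database, restricted to those with a known protein sequence. Scores were averaged over arrays of the same protein sequence at different concentrations or buffers, and over linkers, and negative values can be taken as non-binding.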

The test system of assay [2] is Gal3S(b1-3)[Fuc(a1-4)]GlcNAc. The note with it: glycan notation: IUPAC condensed, linker removed. A digest of the protocol:
as §1

The subject of the next assay is Gal3S6S(b1-4)GlcNAc6S. To be noted: glycan notation: IUPAC condensed, linker removed. A digest of the protocol:
as §1

Another assay deals with Gal(b1-6)Gal. The note with it: glycan notation: IUPAC condensed, linker removed. The method in brief: as §1
For a further assay, the system named is Gal3S(b1-3)GlcNAc. To be noted: glycan notation: IUPAC condensed, linker removed. The method in brief:
as §1

The test system of another assay is Gal3S(b1-4)Glc. To be noted: glycan notation: IUPAC condensed, linker removed. The method in brief:
as §1

The test system of the next assay is Gal6S(b1-4)GlcNAc. To be noted: glycan notation: IUPAC condensed, linker removed. A digest of the protocol:
as §1

The next assay has as its system Gal3S6S(b1-4)GlcNAc. To be noted: glycan notation: IUPAC condensed, linker removed. A digest of the protocol: as §1
Another assay concerns Gal(b1-4)GlcNAc. The note with it: glycan notation: IUPAC condensed, linker removed. The method in brief: as §1
Another assay has as its system Gal3S(b1-4)GlcNAc6S. To be noted: glycan notation: IUPAC condensed, linker removed. The method in brief: as §1
Another assay deals with Gal3S(b1-4)GlcNAc. The note with it: glycan notation: IUPAC condensed, linker removed. The method in brief: as §1
The subject of assay [3] is Gal3S(b1-4)[Fuc(a1-3)]Glc. To be noted: glycan notation: IUPAC condensed, linker removed. The method in brief: as §1
For the next assay, the system named is Gal4S6S(b1-4)GlcNAc. The note with it: glycan notation: IUPAC condensed, linker removed. The method in brief:
as §1

For a further assay, the system named is Gal(b1-4)Glc. To be noted: glycan notation: IUPAC condensed, linker removed. The method in brief: as §1
The next assay relates to Gal6S(b1-3)GlcNAc. The note with it: glycan notation: IUPAC condensed, linker removed. A digest of the protocol:
as §1

Assay [4] has as its system Gal(b1-4)GlcNAc(b1-6)[Gal(b1-3)]GalNAc. The note with it: glycan notation: IUPAC condensed, linker removed. The method in brief: as §1
The next assay deals with Gal3S(b1-3)GalNAc. To be noted: glycan notation: IUPAC condensed, linker removed. The method in brief:
as §1

In assay [5] the test system is Gal3S(b1-4)[Fuc(a1-3)]Glc6S. The note with it: glycan notation: IUPAC condensed, linker removed. The method in brief: as §1
Assay [6] deals with Gal3S(b1-4)[Fuc(a1-3)]GlcNAc6S. The note with it: glycan notation: IUPAC condensed, linker removed. A digest of the protocol:
as §1

Assay [7] concerns Gal3S(b1-4)[Fuc(a1-3)]GlcNAc. To be noted: glycan notation: IUPAC condensed, linker removed; mutation: R125K. A digest of the protocol:
as §1

The sample as a whole holds a higher share of the strongest signals than the screen did.

PILRa (Mus musculus), Q2YSF3, sequence (Q2YSF3 entry or part of it): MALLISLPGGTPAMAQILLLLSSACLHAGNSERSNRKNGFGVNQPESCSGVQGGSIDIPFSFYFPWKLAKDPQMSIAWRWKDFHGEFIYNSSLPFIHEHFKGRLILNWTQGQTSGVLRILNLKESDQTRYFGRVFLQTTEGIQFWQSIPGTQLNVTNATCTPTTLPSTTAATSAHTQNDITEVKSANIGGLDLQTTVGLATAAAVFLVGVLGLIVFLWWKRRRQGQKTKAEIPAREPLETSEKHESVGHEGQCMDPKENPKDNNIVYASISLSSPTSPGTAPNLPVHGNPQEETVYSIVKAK
SRLC (Mus musculus), Q8VIF6, sequence (Q8VIF6 other isoform, or with tags, fused parts or gaps): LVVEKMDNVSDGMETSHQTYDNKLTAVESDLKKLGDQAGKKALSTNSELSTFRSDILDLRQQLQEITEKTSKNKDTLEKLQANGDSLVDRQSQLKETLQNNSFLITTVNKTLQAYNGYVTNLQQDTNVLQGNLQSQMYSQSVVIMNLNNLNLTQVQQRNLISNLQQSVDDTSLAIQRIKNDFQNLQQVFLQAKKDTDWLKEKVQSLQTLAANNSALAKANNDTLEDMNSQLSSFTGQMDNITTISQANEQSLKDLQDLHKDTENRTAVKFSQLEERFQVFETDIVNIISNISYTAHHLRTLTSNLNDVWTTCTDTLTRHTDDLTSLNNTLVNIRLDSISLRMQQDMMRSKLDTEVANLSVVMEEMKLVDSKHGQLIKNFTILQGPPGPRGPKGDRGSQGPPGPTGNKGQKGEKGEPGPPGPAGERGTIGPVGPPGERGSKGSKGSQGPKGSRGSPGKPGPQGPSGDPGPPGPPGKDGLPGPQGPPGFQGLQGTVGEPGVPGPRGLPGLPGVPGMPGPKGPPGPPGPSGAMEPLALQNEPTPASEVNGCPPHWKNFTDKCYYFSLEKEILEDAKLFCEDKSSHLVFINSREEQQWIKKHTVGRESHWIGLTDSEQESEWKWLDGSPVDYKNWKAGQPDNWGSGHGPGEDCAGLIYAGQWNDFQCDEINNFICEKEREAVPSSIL
CHI3L1 (Homo sapiens), P36222, sequence (P36222 whole entry): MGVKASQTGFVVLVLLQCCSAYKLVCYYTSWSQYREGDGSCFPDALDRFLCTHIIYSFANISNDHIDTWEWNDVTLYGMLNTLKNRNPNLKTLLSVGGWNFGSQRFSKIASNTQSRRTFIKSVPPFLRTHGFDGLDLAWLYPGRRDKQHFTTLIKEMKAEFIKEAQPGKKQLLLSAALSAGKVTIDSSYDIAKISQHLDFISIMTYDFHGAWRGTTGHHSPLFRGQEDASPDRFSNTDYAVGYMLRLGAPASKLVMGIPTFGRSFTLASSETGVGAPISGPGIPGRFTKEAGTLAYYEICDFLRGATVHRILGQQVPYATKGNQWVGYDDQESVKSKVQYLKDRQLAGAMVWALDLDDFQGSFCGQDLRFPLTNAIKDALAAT
6RG (Lolium perenne), B9U140, sequence (B9U140 entry or part of it): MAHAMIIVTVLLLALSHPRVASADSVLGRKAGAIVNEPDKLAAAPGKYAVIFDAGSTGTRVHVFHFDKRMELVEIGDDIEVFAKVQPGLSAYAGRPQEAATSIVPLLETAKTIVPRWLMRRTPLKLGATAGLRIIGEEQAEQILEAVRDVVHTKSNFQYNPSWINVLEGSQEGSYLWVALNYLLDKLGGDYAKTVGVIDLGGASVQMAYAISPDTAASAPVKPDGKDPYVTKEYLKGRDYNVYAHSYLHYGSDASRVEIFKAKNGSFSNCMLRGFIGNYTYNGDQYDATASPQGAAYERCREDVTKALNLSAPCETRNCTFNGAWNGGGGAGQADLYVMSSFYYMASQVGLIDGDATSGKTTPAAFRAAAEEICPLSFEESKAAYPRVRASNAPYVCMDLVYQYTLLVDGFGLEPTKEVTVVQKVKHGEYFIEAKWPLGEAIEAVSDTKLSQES
Aggrecan (Rattus norvegicus), NP_071526, sequence (chain, as listed by the source): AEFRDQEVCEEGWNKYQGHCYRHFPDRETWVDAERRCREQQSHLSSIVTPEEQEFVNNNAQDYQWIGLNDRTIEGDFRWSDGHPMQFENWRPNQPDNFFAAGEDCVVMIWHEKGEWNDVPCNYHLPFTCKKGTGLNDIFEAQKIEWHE
Regenerating Gene IV (Homo sapiens), Q9BYZ8, sequence (Q9BYZ8 whole entry, looked up): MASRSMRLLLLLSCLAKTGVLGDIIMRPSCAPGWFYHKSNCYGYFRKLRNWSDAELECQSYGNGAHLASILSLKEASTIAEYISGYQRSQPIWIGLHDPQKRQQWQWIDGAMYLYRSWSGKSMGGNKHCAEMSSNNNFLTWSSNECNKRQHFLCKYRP
CHT (Homo sapiens), sequence (chain, as listed by the source): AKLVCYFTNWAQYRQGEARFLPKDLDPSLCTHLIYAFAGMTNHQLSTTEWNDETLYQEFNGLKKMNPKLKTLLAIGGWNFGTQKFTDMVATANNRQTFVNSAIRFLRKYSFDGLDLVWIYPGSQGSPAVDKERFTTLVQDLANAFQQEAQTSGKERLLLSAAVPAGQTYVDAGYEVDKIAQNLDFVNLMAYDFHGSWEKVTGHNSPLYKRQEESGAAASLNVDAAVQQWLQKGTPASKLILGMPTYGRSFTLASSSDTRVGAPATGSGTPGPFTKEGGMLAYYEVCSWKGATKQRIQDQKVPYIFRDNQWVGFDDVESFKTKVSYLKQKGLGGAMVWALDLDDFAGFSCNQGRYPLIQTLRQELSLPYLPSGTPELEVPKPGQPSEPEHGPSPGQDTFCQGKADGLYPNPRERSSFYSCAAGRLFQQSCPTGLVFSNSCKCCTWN
wLAT-1A (Homo sapiens), Q01650, sequence (Q01650 whole entry): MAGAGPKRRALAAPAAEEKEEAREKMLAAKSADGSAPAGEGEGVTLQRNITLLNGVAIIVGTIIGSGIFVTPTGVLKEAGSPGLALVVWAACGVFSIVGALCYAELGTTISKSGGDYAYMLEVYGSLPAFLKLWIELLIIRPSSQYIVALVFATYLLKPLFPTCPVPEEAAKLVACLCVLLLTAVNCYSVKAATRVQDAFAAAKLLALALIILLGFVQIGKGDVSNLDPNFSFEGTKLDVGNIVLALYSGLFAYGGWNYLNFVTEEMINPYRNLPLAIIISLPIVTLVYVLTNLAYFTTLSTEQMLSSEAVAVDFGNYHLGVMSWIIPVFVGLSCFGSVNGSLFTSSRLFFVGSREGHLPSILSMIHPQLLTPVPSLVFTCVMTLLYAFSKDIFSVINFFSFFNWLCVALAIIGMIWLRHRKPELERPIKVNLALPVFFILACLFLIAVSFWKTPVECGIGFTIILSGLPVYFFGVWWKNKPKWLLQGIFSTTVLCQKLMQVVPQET
C3b (Homo sapiens), P01024, sequence (P01024 23-667): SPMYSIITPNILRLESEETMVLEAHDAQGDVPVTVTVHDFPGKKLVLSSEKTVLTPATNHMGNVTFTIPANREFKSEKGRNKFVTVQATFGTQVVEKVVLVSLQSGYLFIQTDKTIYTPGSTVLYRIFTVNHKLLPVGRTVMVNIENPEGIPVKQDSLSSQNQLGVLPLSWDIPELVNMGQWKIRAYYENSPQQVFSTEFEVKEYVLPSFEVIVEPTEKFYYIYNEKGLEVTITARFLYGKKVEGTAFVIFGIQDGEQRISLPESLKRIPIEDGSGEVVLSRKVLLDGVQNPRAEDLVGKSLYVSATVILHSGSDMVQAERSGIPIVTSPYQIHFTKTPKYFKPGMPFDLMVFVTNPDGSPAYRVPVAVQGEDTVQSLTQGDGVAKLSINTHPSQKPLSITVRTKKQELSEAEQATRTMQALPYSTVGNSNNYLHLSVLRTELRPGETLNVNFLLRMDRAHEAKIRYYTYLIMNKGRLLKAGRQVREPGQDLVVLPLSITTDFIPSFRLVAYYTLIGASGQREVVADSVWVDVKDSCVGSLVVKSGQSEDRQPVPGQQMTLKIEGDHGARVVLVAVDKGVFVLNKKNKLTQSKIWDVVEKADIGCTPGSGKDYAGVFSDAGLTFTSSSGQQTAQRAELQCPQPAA
PILRb (Mus musculus), Q2YSF2, sequence (Q2YSF2 entry or part of it): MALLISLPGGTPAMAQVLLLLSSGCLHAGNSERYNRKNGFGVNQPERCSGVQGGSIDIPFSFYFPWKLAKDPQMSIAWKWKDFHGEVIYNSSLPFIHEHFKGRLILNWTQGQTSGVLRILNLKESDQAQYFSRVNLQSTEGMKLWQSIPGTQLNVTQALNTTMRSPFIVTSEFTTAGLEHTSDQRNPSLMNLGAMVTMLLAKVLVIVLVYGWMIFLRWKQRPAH
Avaren (Actinomycete K97), sequence (chain, as listed by the source): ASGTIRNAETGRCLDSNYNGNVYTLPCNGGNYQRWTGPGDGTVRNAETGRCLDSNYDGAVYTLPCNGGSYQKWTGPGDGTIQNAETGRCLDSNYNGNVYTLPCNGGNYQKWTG

As for SRLC (Mus musculus), Q8VIF6, the “glycan array binding signal (z-score)” value is -0.239 in assay [1], -0.081 in [2] and 0.13 in the assay on Gal3S6S(b1-4)GlcNAc6S.
Regarding MpAFP RI GFP (Marinomonas primoryensis), the “glycan array binding signal (z-score)” value in [1] is -0.359; with Gal(b1-6)Gal it was -0.336; in the assay on Gal3S(b1-3)GlcNAc, -0.429; in the assay on Gal3S(b1-4)Glc it was 0.469.
For wLAT-1A (Homo sapiens), Q01650, the figures for the “glycan array binding signal (z-score)” value (in assay [1]; in the assay on Gal6S(b1-4)GlcNAc) were 0.12 and 3.6, respectively.
With CHT (Homo sapiens), the “glycan array binding signal (z-score)” value in assay [1] (mutation: D138V, E140I) is -0.115; with Gal3S6S(b1-4)GlcNAc (mutation: D138V, E140I), -0.059.
For CHI3L1 (Homo sapiens), P36222, the “glycan array binding signal (z-score)” value in the assay with Gal(b1-4)GlcNAc is -0.122; in the assay with Gal3S(b1-4)GlcNAc6S it was -0.093; in the assay on Gal3S(b1-4)GlcNAc, 0.706; in [3], 0.014.
Consider Aggrecan (Rattus norvegicus), NP_071526, for which the “glycan array binding signal (z-score)” value in the assay on Gal3S6S(b1-4)GlcNAc is -0.034; in the assay with Gal4S6S(b1-4)GlcNAc, -0.024; in the assay with Gal6S(b1-4)GlcNAc, 0.061.
As to C3b (Homo sapiens), P01024, the entries for the “glycan array binding signal (z-score)” value in the assay with Gal3S(b1-3)GlcNAc and in the assay with Gal3S6S(b1-4)GlcNAc were 1.05 and -0.743, respectively.
Neurocan (Homo sapiens), O14594: the “glycan array binding signal (z-score)” value with Gal(b1-4)Glc is -0.551.
Regarding PILRa (Mus musculus), Q2YSF3, the “glycan array binding signal (z-score)” value was -0.218 in [1], 0.049 in the assay on Gal3S(b1-4)Glc and 1.62 in the assay on Gal6S(b1-3)GlcNAc.
Take Siglec-8 (Homo sapiens), Q9NYZ4: the “glycan array binding signal (z-score)” value was -0.099 in assay [4]; -0.178 with Gal(b1-6)Gal; -0.117 in the assay on Gal(b1-6)Gal (mutation: R125K); 0.076 in the assay with Gal3S(b1-3)GalNAc; 0.077 in [5]; -0.171 in [6]. In addition, in assay [7], the “glycan array binding signal (z-score)” value is 0.148.
Consider Avaren (Actinomycete K97), for which the “glycan array binding signal (z-score)” value in the assay on Gal3S(b1-3)GalNAc was -0.121.
Regarding “Regenerating Gene IV (Homo sapiens), Q9BYZ8”, the “glycan array binding signal (z-score)” value in assay [4] turned out to be 0.244; with Gal3S6S(b1-4)GlcNAc, 0.332.
Regarding 6RG (Lolium perenne), B9U140, the “glycan array binding signal (z-score)” value in the assay with Gal3S(b1-4)GlcNAc6S was 0.775; in the assay with Gal3S6S(b1-4)GlcNAc6S, 2.09; in the assay on Gal4S6S(b1-4)GlcNAc, 1.06.
For PILRb (Mus musculus), Q2YSF2, the “glycan array binding signal (z-score)” value in [3] came to 0.773.
